# Values joined by “and” are separate entries in the source; they are usually repeats but may differ in a detail not shown here. Equal entries are not always repeated. About 2,000 (36%) of roughly 5,500 compounds were called active. Another 18% or so got no clear call; they are omitted. The list shows a part of the results. Values without a mark were called inactive. No stated cut-off is given here; in the data, active means normalized growth mostly below about 0.91 (no sharp cut-off); inconclusive means no clear call, values can overlap the other calls; inactive means mostly above about 0.92.
# Test: chemical genetic growth profiling, strain panel (AID 1159580);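 further: tested at 20 µM; growth read once vehicle control cultures reached saturation at 30 °C; 1 = growth at the plate median or of vehicle wells; lower values mean less growth of the strain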
# Conditions: growth OD
smiles,measurement,setting,value
O=C(/C=C/c1ccc(O)cc1)c1ccc(O)cc1O,normalized growth,"S. cerevisiae deletion strains, locus YJR075W, strain HOC1, active compounds read low",0.985 and 0.976
same,normalized growth,"S. cerevisiae deletion strains, locus YKL009W, strain mrt4, active compounds read low",0.947
same,normalized growth,"S. cerevisiae deletion strains, locus YKL068W, active compounds read low",0.95
same,normalized growth,"S. cerevisiae deletion strains, locus YKL085W, strain MDH1 (second series), active compounds read low",0.965
same,normalized growth,"S. cerevisiae deletion strains, locus YKL085W, strain MDH1, active compounds read low",0.965
same,normalized growth,"S. cerevisiae deletion strains, locus YKL160W, strain elf1, active compounds read low",0.988
same,normalized growth,"S. cerevisiae deletion strains, locus YKL190W, strain CNB1, active compounds read low",0.993
same,normalized growth,"S. cerevisiae deletion strains, locus YKR001C, strain vps1, active compounds read low",0.887 (active)
same,normalized growth,"S. cerevisiae deletion strains, locus YKR026C, strain gcn3, active compounds read low",1.01
same,normalized growth,"S. cerevisiae deletion strains, locus YKR091W, strain srl3, active compounds read low",1.01
same,normalized growth,"S. cerevisiae deletion strains, locus YLL001W, strain dnm1, active compounds read low",1.01
same,normalized growth,"S. cerevisiae deletion strains, locus YLL026W, active compounds read low",1
same,normalized growth,"S. cerevisiae deletion strains, locus YLL041C, strain sdh2, active compounds read low",1.01
same,normalized growth,"S. cerevisiae deletion strains, locus YLR027C, strain aat2, active compounds read low",0.978
same,normalized growth,"S. cerevisiae deletion strains, locus YLR039C, strain RIC1, active compounds read low",0.942
same,normalized growth,"S. cerevisiae deletion strains, locus YLR058C, strain SHM2, active compounds read low",1.01
same,normalized growth,"S. cerevisiae deletion strains, locus YLR102C, strain apc9, active compounds read low",0.953
same,normalized growth,"S. cerevisiae deletion strains, locus YLR113W, strain HOG1, active compounds read low",0.927
same,normalized growth,"S. cerevisiae deletion strains, locus YLR221C, strain rsa3, active compounds read low",0.987
same,normalized growth,"S. cerevisiae deletion strains, locus YLR258W, strain gsy2, active compounds read low",1.01
same,normalized growth,"S. cerevisiae deletion strains, locus YLR262C, strain YPT6 (second series), active compounds read low",1.02
same,normalized growth,"S. cerevisiae deletion strains, locus YLR262C, strain YPT6, active compounds read low",1.02
same,normalized growth,"S. cerevisiae deletion strains, locus YLR268W, strain sec22, active compounds read low",0.957
same,normalized growth,"S. cerevisiae deletion strains, locus YLR320W, strain mms22, active compounds read low",1.01
same,normalized growth,"S. cerevisiae deletion strains, locus YLR330W, strain CHS5, active compounds read low",0.985
same,normalized growth,"S. cerevisiae deletion strains, locus YLR342W, strain FKS1 (second series), active compounds read low",0.981
same,normalized growth,"S. cerevisiae deletion strains, locus YLR342W, strain FKS1, active compounds read low",1
same,normalized growth,"S. cerevisiae deletion strains, locus YLR357W, strain rsc2, active compounds read low",0.997
same,normalized growth,"S. cerevisiae deletion strains, locus YLR370C, strain arc18, active compounds read low",1.02
same,normalized growth,"S. cerevisiae deletion strains, locus YLR371W, strain rom2, active compounds read low",0.9 (active)
same,normalized growth,"S. cerevisiae deletion strains, locus YLR384C, strain iki3, active compounds read low",1.01
same,normalized growth,"S. cerevisiae deletion strains, locus YLR418C, strain cdc73, active compounds read low",0.86
same,normalized growth,"S. cerevisiae deletion strains, locus YML016C, strain PPZ1, active compounds read low",0.986
same,normalized growth,"S. cerevisiae deletion strains, locus YML032C, strain rad52, active compounds read low",0.984
same,normalized growth,"S. cerevisiae deletion strains, locus YML120C, strain ndi1, active compounds read low",0.995
same,normalized growth,"S. cerevisiae deletion strains, locus YML124C, strain tub3, active compounds read low",0.964
same,normalized growth,"S. cerevisiae deletion strains, locus YMR058W, strain fet3, active compounds read low",1.02
same,normalized growth,"S. cerevisiae deletion strains, locus YMR078C, strain ctf18, active compounds read low",0.954
same,normalized growth,"S. cerevisiae deletion strains, locus YMR125W, strain sto1, active compounds read low",0.992
same,normalized growth,"S. cerevisiae deletion strains, locus YMR129W, active compounds read low",1.03
same,normalized growth,"S. cerevisiae deletion strains, locus YMR205C, strain PFK2, active compounds read low",0.967
same,normalized growth,"S. cerevisiae deletion strains, locus YMR223W, strain ubp8, active compounds read low",0.967
same,normalized growth,"S. cerevisiae deletion strains, locus YMR231W, strain pep5, active compounds read low",1.01
same,normalized growth,"S. cerevisiae deletion strains, locus YMR263W, strain SAP30, active compounds read low",0.989
same,normalized growth,"S. cerevisiae deletion strains, locus YMR307W, strain GAS1, active compounds read low",1.08
same,normalized growth,"S. cerevisiae deletion strains, locus YNL067W, strain RPL9B, active compounds read low",1.01
same,normalized growth,"S. cerevisiae deletion strains, locus YNL071W, strain lat1, active compounds read low",0.996
same,normalized growth,"S. cerevisiae deletion strains, locus YNL128W, strain TEP1, active compounds read low",0.964
same,normalized growth,"S. cerevisiae deletion strains, locus YNL153C, strain GIM3, active compounds read low",1.03
same,normalized growth,"S. cerevisiae deletion strains, locus YNL175C, strain NOP13, active compounds read low",0.979
same,normalized growth,"S. cerevisiae deletion strains, locus YNL183C, strain NPR1, active compounds read low",0.944
same,normalized growth,"S. cerevisiae deletion strains, locus YNL197C, strain WHI3, active compounds read low",0.992
same,normalized growth,"S. cerevisiae deletion strains, locus YNL209W, strain ssb2, active compounds read low",1
same,normalized growth,"S. cerevisiae deletion strains, locus YNL224C, strain SQS1, active compounds read low",0.976
same,normalized growth,"S. cerevisiae deletion strains, locus YNL233W, strain BNI4, active compounds read low",0.975
same,normalized growth,"S. cerevisiae deletion strains, locus YNL248C, strain rpa49, active compounds read low",1.04
same,normalized growth,"S. cerevisiae deletion strains, locus YNL250W, strain rad50, active compounds read low",0.961
same,normalized growth,"S. cerevisiae deletion strains, locus YNL271C, strain bni1, active compounds read low",0.965
same,normalized growth,"S. cerevisiae deletion strains, locus YNL298W, strain CLA4, active compounds read low",0.99
same,normalized growth,"S. cerevisiae deletion strains, locus YNL307C, strain MCK1, active compounds read low",0.968
same,normalized growth,"S. cerevisiae deletion strains, locus YNL322C, strain KRE1 (second series), active compounds read low",1
same,normalized growth,"S. cerevisiae deletion strains, locus YNR049C, strain mso1, active compounds read low",1.01
same,normalized growth,"S. cerevisiae deletion strains, locus YNR052C, strain pop2, active compounds read low",1.01
same,normalized growth,"S. cerevisiae deletion strains, locus YOL012C, strain htz1",1.77
same,normalized growth,"S. cerevisiae deletion strains, locus YOL147C, strain pex11, active compounds read low",0.969
same,normalized growth,"S. cerevisiae deletion strains, locus YOR001W, strain rrp6, active compounds read low",1.02
same,normalized growth,"S. cerevisiae deletion strains, locus YOR061W, strain CKA2, active compounds read low",0.988
same,normalized growth,"S. cerevisiae deletion strains, locus YOR069W, strain VPS5, active compounds read low",0.976
same,normalized growth,"S. cerevisiae deletion strains, locus YOR070C, strain gyp1, active compounds read low",1
same,normalized growth,"S. cerevisiae deletion strains, locus YOR080W, strain dia2, active compounds read low",1.01
same,normalized growth,"S. cerevisiae deletion strains, locus YOR083W, strain WHI5 (second series), active compounds read low",0.982
same,normalized growth,"S. cerevisiae deletion strains, locus YOR083W, strain WHI5, active compounds read low",0.974
same,normalized growth,"S. cerevisiae deletion strains, locus YOR106W, strain vam3, active compounds read low",0.988
same,normalized growth,"S. cerevisiae deletion strains, locus YOR136W, strain idh2, active compounds read low",0.974
same,normalized growth,"S. cerevisiae deletion strains, locus YOR144C, strain elg1, active compounds read low",0.99
same,normalized growth,"S. cerevisiae deletion strains, locus YOR184W, strain ser1, active compounds read low",0.93
same,normalized growth,"S. cerevisiae deletion strains, locus YOR231W, strain MKK1, active compounds read low",0.874
same,normalized growth,"S. cerevisiae deletion strains, locus YOR265W, strain rbl2, active compounds read low",1.02
same,normalized growth,"S. cerevisiae deletion strains, locus YOR270C, strain vph1, active compounds read low",1.04
same,normalized growth,"S. cerevisiae deletion strains, locus YOR290C, strain snf2, active compounds read low",0.976
same,normalized growth,"S. cerevisiae deletion strains, locus YOR316C, strain cot1, active compounds read low",0.962
same,normalized growth,"S. cerevisiae deletion strains, locus YPL051W, strain arl3, active compounds read low",0.975
same,normalized growth,"S. cerevisiae deletion strains, locus YPL055C, strain LGE1, active compounds read low",0.977
same,normalized growth,"S. cerevisiae deletion strains, locus YPL078C, strain atp4, active compounds read low",0.99
same,normalized growth,"S. cerevisiae deletion strains, locus YPL106C, strain sse1, active compounds read low",0.982
same,normalized growth,"S. cerevisiae deletion strains, locus YPL240C, strain hsp82, active compounds read low",1.01
same,normalized growth,"S. cerevisiae deletion strains, locus YPL256C, strain CLN2, active compounds read low",0.877
same,normalized growth,"S. cerevisiae deletion strains, locus YPR119W, strain clb2, active compounds read low",0.949
same,normalized growth,"S. cerevisiae deletion strains, locus YPR141C, strain kar3, active compounds read low",0.972
same,normalized growth,"S. cerevisiae deletion strains, locus YPR163C, strain tif3, active compounds read low",0.976
same,normalized growth,"S. cerevisiae deletion strains, locus YPR167C, strain met16, active compounds read low",0.966
same,normalized growth,"S. cerevisiae deletion strains, strain wtn01, active compounds read low",0.94
same,normalized growth,"S. cerevisiae strains, strain wild type, active compounds read low",0.991
